D3 antag – blocks the human D3 dopamine receptor. P35462. D3R cells, DiscoveRx beta-arrestin luminescence, antagonist mode; hits give low values. max response, negative = inhibition, %. 360,000 tested, 2.5% active; in the data active = max response below about -50%; inconclusive = no clear call, values can overlap the other calls; also: % is scaled to controls: 0 for no effect and ±100 for the full control effect
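Cells expressing the human receptor were seeded at 1500 cells/well, incubated overnight at 37 degrees C in 5% CO2, then exposed to library compounds with dopamine controls for 90 minutes at 37 degrees C before luminescent detection.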
IL1B secr inh – inhibitors of inflammasome signaling (IL-1 beta secretion); 360,000 tested, 4.7% active; THP-1 LPS/ATP IL-1B secretion, AlphaLISA, 16 h; hits give low values; AID 743279; activity change, % at 57.5 µM; in the data active = activity change below about -50%; inconclusive = mostly about -30% to -49%; also: % is scaled to controls: 0 for no effect and ±100 for the full control effect
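Secreted IL-1B measured by AlphaLISA bead assay after 16 h compound exposure of THP-1 cells; compounds (final up to 57.5 uM) added 1 h before LPS (250 ng/mL) and ATP (1.25 mM) stimulation; lower signal means less secretion.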
TDP1 cell noCPT – qHTS for Inhibitors of human tyrosyl-DNA phosphodiesterase 1 (TDP1): qHTS in cells in absence of CPT; 420,000 tested, 15% active; DT40 Tdp1-/- hTDP1 cells, no CPT, ATP luminescence, 48 h; Potency, µM (doses to about 46.2 µM), for inactives: at the highest dose activity change, negative = growth inhibition, actives largely listed as inhibitors; AID 686978, 2013; also: potency is read from the fitted curve at half-maximal effect; % is scaled to controls: 0 for no effect and ±100 for the full control effect; nearly all actives have a fitted effect of over 55% in size
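Compound effects on proliferation are scored in DT40 Tdp1-/-;hTDP1 cells in the absence of CPT. ATP levels (CellTiter-Glo luminescence) are recorded after a ≥48 hr, 37 °C incubation.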
ClpP mod – qHTS Assay for Activators of ClpP. 340,000 tested, 1.9% active. purified B. subtilis ClpP, FRET peptide cleavage, 20 min. Potency, µM (top dose mostly 57.5 µM), for the others: at the top dose activity change, negative = active; active = well fitted falling curve with a large enough effect; inconclusive = small, poorly fitted or top-dose-only effect; inactive = no such curve, though single readings can be large or run the other way; also: potency is read from the fitted curve at half-maximal effect; the source files actives as falling curves though it sought activators and does not explain the sign; nearly all actives have a fitted effect of over 65% in size
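Purified B. subtilis ClpP, 10 microg/mL final in Tris/HCl pH8 with KCl, BSA, glycerol and Tween-20, cleaved an Abz/nitrotyrosine-quenched decapeptide. Fluorescence (ex 320, em 430) was read at 0 and 20 min at room temperature. Delta was normalized to 5.8 microM ADEP and DMSO/no-enzyme controls.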
D3 ag – agonists of human D3 dopamine receptor | P35462 | max activation, % | AID 652048 | D3R DiscoveRx beta-arrestin cells, luminescence, 90 min | 410,000 tested, 0.58% active; in the data active = max activation above about 30%; also: 0% is about no effect
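Cells at 1500/well, incubated overnight, then treated with pinned compounds (dopamine as control) for 90 min at 37 degrees C. DiscoveRx reagent added for 30 - 60 minutes at room temperature; luminescence read.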
TDP1 cell CPT – growth inhibition of DT40 Tdp1-/-;hTDP1 cells with camptothecin (screen for TDP1 inhibitors) | chicken DT40 Tdp1-/-;hTDP1 cells + 20 nM CPT, ATP luminescence, 48 h | Potency, µM (doses to about 46.2 µM), for inactives: at the highest dose activity change, negative = growth inhibition, usual class: inhibitors | 420,000 tested, 12% active; also: potency is read from the fitted curve at half-maximal effect; % is scaled to controls: 0 for no effect and ±100 for the full control effect; nearly all actives have a fitted effect of over 55% in size
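Cell growth measured by CellTiter-Glo luminescence after a minimum 48 h, 37 C compound exposure with 20 nM CPT in Tdp1-knockout DT40 cells stably expressing hTDP1, seeded 400/well; qHTS titration format.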
Starred values were filed as active, the others as inactive; i = inactive; ? = inconclusive; . = no result shown; [ ] = remark or other dose. In the library only some 21% were active in any assay of this set; here they are far more common. Unless noted, calls follow the shape of the dose curve; as a rule, active = well fitted inhibition curve with a large enough effect; inconclusive = small, poorly fitted or top-dose-only effect; inactive = flat fitted curve, though single readings scatter.

SMILES	D3 antag	IL1B secr inh	TDP1 cell noCPT	ClpP mod	D3 ag	TDP1 cell CPT
Cc1ncc2c(c1CNC(=O)c1ccc3c(c1)OCO3)CCN(C(=O)C1Cc3ccccc3O1)C2 (centres undefined)	.	.	-5%	.	.	2%[9.04 µM]
O=C(O)C1=CC(O)[C@@H](O)C(O)C1 (some centres undefined)	.	.	-2%	.	.	0%
CC(C)(C)NC(=O)CN1CCCN(C(=O)c2cccc(S(=O)(=O)N3CCc4ccccc43)c2)CC1	-12	12	?	-1%	-12	?
CCOc1ccccc1Nc1ccc2cc(S(=O)(=O)N3CCCCC3)ccc2n1	.	.	18µM*	?	-7	?
C=C(C)Cn1c(SCC(=O)Nc2cccc(C)c2)nc2sc3c(c2c1=O)CCCC3	.	.	13µM*	0%	34*	9.2µM*
Cc1cc(C)c(OCC(=O)NCC(c2ccco2)N2CCCCC2)c(C)c1 (centres undefined)	0	?	?	-2%	-15	?
Cc1oc2ccc(O)c(CN(C)Cc3ccccc3)c2c1C(=O)Nc1ccccc1	.	.	8.2µM*	-1%	-11	9.2µM*
COc1cccc(/C=N/N2CCOCC2)c1O	3	-18	2%	.	3	3%
COc1cn(CC(=O)Nc2cccc(C)c2)c(CN2CCCCC2)cc1=O	.	.	-15%	-1%	7	-6%
Cc1cc(N2CCOCC2)nc2ccc(NC(=O)CCC(=O)N3CCN(c4ccc(F)cc4)CC3)cc12	51	16	8.2µM*	.	5	9.2µM*
CCCc1c(-c2ccc(F)cc2F)ncn1Cc1cccc(-c2ccccc2)c1	4	-9	4.1µM*	1%	6	5.2µM*
CCCOc1ccccc1/C=C(\C#N)C(=O)Nc1cccc(C)n1	2	-2	-15%	-1%	-10	-5%
CC(=O)NC(=S)Nc1sc2c(c1C#N)CCCCC2	64	-74*	?	0%	6	?
COc1ccc(/C=N/Nc2nc(Nc3ccccc3)nc(N3CCCC3)n2)cc1[N+](=O)[O-]	4	-88*	16µM*	.	-11	?
COc1ccc(-c2csc(N(CC3CCCO3)C(=O)c3ccco3)n2)cc1 (centres undefined)	2	-15	21µM*	-4%	-4	21µM*
CCc1ccc(N(C(C)=O)c2nc(CCl)cs2)cc1	4	-23	10µM*	.	-5	-10%
COc1ccc(N2CCN(c3oc(/C=C/c4cc(OC)c(OC)c(OC)c4)nc3C#N)CC2)cc1	.	.	3.7µM*	-4%	13	2.9µM*
O=C(Nc1ccccc1N1CCCC1)c1cccc(-c2cc3ccccc3oc2=O)c1	10	-1	21µM*	?	22	?
CCOC(=O)C1(C)CCCN(C(=O)c2cc(F)cc(F)c2)C1 (centres undefined)	7	33	?	2%	-4	?
FC(F)(F)c1cc(-c2ccco2)nc(-n2cnc3ccccc32)n1	-18	34	-17%	-15%	17	-13%
CC(C)(C)c1ccc(C(=O)NCc2cccnc2)cc1	-10	16	?	0%	-1	-19%
O=C(Nc1nc2n(n1)C(c1ccc(F)cc1)C=C(c1ccc(Cl)cc1)N2)c1ccc([N+](=O)[O-])cc1 (centres undefined)	.	.	5.2µM*	-2%	8	5.8µM*
O=c1c(-c2ccccc2)coc2cc(O)cc(O)c12	.	.	-19%	.	.	-4%
COCc1ccc(CN2CCC(C(=O)Nc3cccc(-c4cscn4)c3)CC2)o1	-1	-73*	-25%	-3%	1	?
Cc1cc(SCC(=O)NN)c2cc(Br)ccc2n1	-17	-92*	?	.	-7	?
SMILES	D3 antag	IL1B secr inh	TDP1 cell noCPT	ClpP mod	D3 ag	TDP1 cell CPT
CC(C)C[C@H]1CNC(=O)C(=O)N1C[C@@H]1CCCN1C[C@H](Cc1ccccc1)N1C[C@H](CC(C)C)N(CCc2ccccc2)C(=O)C1=O	12	?	?	-2%	3	?
C=CCc1c(C)nc2ccc(C(=O)OCC)cc2c1Cl	17	40	-26%	.	9	?
COc1cc(NC(=O)COC(=O)c2ccccc2SCC(=O)N2CCCC2)cc(OC)c1	1	4	?	-3%	-8	?
CN(Cc1ccco1)c1ccnc(-c2ccoc2)n1	.	.	0%	.	.	4%
O=C(NCc1ccccc1)C(c1ccc(F)cc1)N(Cc1ccco1)C(=O)c1ccccn1 (centres undefined)	6	-9	?	1%	1	?
CCOC(=O)CNC(c1ccccc1)c1cc(Br)ccc1NC(=O)c1cccc(Cl)c1 (centres undefined)	.	.	23µM*	?	7	?
Cc1sc(NC(=O)CN2CCN(c3ccccn3)CC2)c(C#N)c1C	8	-7	-10%	-1%	1	-22%
COc1ccccc1CNC(=O)Cn1ncc2c3ccccc3n(Cc3ccccc3C)c2c1=O	.	.	16µM*	?	-3	7.3µM*
CCOC(=O)Cc1nnc2c(Nc3ccc(C)cc3)nc3nonc3n12	21	14	-20%	-2%	-10	-23%
COc1ccc(CCNC(=O)c2ccc3c(c2)sc2nc(-c4ccccc4)cn23)cc1OC	.	.	7.3µM*	?	-4	5.2µM*
C(=Cc1c[nH]c2ccccc12)c1ccc2ccccc2n1	2	-26	?	.	-9	?
COc1ccc(S(=O)(=O)N(CC(=O)NCCSc2ccccc2)c2ccc(C)cc2)cc1	.	.	13µM*	-1%	-6	18µM*
NC(=O)COc1ccc(/C=N\NC(=O)c2ccc(-c3ccccc3)cc2)cc1	18	i	0%	10µM*	0	-4%
